A selection: hits, their analogues and other compounds. The true share with any hit is near 14%.
Giardia FBPA inh: Giardia lamblia aldolase inhibition; A8B2U2; purified Giardia FBPA; Potency, µM (highest dose often 59.6 µM), without a hit: top-dose activity, negative = inhibition, usual class: inhibitors; hit rate 0.71% among 290,000; also: potency is read from the fitted curve at half-maximal effect; % is scaled to controls: 0 for no effect and ±100 for the full control effect; nearly all actives have a fitted effect of over 55% in size
Target sequence (A8B2U2 whole entry, looked up): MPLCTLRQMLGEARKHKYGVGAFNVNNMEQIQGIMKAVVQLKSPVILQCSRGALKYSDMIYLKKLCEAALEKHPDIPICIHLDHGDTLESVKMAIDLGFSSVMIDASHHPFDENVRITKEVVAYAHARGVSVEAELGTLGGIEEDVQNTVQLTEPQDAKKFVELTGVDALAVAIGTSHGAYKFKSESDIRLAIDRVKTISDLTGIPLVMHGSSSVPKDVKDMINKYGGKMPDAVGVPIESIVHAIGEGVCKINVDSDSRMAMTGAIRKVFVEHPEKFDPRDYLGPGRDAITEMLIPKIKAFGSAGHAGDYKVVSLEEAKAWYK
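Giardia FBPA (40 nM reagent) was preincubated 10 min at RT with compound (up to 57.5 uM final), then substrate plus GAPDH/TPI/NAD/arsenate coupling system with diaphorase/resazurin was added; resorufin fluorescence (525/598 nm) was read after 20 min.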
CHX counter: counter-screen hit for Shiga toxin inhibitors, cycloheximide; cell reporter, cycloheximide protein synthesis inhibition counterscreen; max response, %; hit rate 12% among 300,000; AID 2314; in the data active = max response mostly above about 13%, no sharp cut-off; inactive = mostly below about 14%; also: read at 38.3 µM for the half of the compounds with a filed dose; 0% is about no effect
NS1 function inh: inhibitors of influenza NS1 protein function; Potency, µM (doses to about 46.1 µM), without a hit: at the highest dose activity, positive = more growth; AID 2326; hit rate 0.4% among 270,000; calls by dose curve; also: potency is read from the fitted curve at half-maximal effect; actives are rising curves; nearly all actives have a fitted effect of over 50% in size
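A cell-based growth assay was used: compounds that relieve NS1-induced slow growth of budding yeast raise OD600. Assay medium was yeast nitrogen base with ammonium sulphate and -URA supplement, pH 6.0, with 2% galactose.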
LmPK inhibitor: LmPK (Leishmania mexicana) enzyme inhibition; purified LmPK, Kinase-Glo ATP luminescence, 1 h; AID 1721; hit rate 0.37% among 290,000; Q27686; Potency, µM (series often up to 57.5 µM), for inactives: at the highest dose activity change, negative = inhibition, usual class: inhibitors; also: potency is read from the fitted curve at half-maximal effect; % is scaled to controls: 0 for no effect and ±100 for the full control effect
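Purified LmPK (0.1 nM) converted ADP (0.1 mM) to ATP with PEP (0.5 mM) in imidazole buffer pH 7.2 with KCl and MgCl2, 1 h at room temperature. ATP was read by Kinase-Glo luminescence; data normalized to uninhibited and no-enzyme controls.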
Shiga toxin inh: blocks Shiga toxin action in Vero cells | Vero cells, Shiga toxin protein synthesis inhibition reporter | inhibition, % at 38.7 µM | hit rate 9.2% among 290,000 | AID 2315; in the data active = inhibition mostly above about 28%, no sharp cut-off; inactive = mostly below about 43%; also: 0% is about no effect
NS1 inh valid: influenza NS1 function inhibition validation; influenza NS1 function cell assay, 15-point titration; shares compounds with NS1 function inh; activity change, negative = inhibition, % at 32.9 µM; 1,400 tested, under 10 active; calls by dose curve; also: 0% is about no effect
PR8 titer: influenza virus titer reduction, NS1 project. hit rate 30% among 95. virus titer (log TCID50), log10 TCID50 at 5 µM. shares compounds with NS1 function inh. AID 504647. MDCK infected influenza A/PR/8/34, virus titer TCID50; active compounds read low; call rule not given here
Starred values were filed as active, the others as inactive; ? = inconclusive; · = no result shown. Unless noted, calls follow the shape of the dose curve; as a rule, active = well fitted curve in the direction sought with a large enough effect; inconclusive = small, poorly fitted or top-dose-only effect, or another doubt; inactive = no such curve, though single readings can be large; an effect the other way counts as inactive or inconclusive.

SMILES	Giardia FBPA inh	CHX counter	NS1 function inh	LmPK inhibitor	Shiga toxin inh	NS1 inh valid	others
N#Cc1nc(-c2ccco2)oc1NCCCN1CCOCC1	2%	-1	2.5µM*	6%	47	20
COc1ccc(N(C)S(=O)(=O)c2cccc(C(=O)N3CCN(S(=O)(=O)c4ccc(C)cc4)CC3)c2)cc1	·	-1	11µM*	0%	-2	4
COc1cccc(C(C)NC(=O)Nc2cccc(C(F)(F)F)c2)c1 (centres undefined)	-26%	-2	?	4%	-12	?
CCOc1ccc(C(C#N)N2CCOCC2)cc1OC (centres undefined)	22%	27	16µM*	7%	-19	?
COCCN(C(=O)CNC(=O)c1ccco1)C(C(=O)NC1CCCC1)c1cccc(OC)c1 (centres undefined)	1%	6	-6%	0%	-7	·
COc1ccc(Nc2nc(N)nc(CSC(=S)N3CCN(c4ccccc4)CC3)n2)cc1	0%	1	18%	0%	-2	·
O=C(CCc1nnc2ccc(NCc3ccco3)nn12)Nc1ccc(F)cc1	·	4	15%	-9%	22	·
N#CCC(=O)NN=C1CCCCCCCCCCC1	-8%	6	1.8µM*	1%	9	4
Cn1cccc1Cc1nnc(SCC(=O)Nc2ccccc2F)n1CCc1ccccc1	1%	-2	7.1µM*	1%	-12	-4
COc1cc(Cl)c(S(=O)(=O)NCCCn2ccnc2)cc1Cl	-12%	1	18%	-2%	·	·
COc1ccc(-n2c(Cc3cccn3C)nnc2SCC(=O)Nc2ccc(Cl)cc2)cc1	-1%	-3	10µM*	9%	-6	-4	PR8 titer=8
CCCOc1ccc(/C(O)=C2/C(=O)C(=O)N(c3cc(C)on3)C2c2ccc(C(=O)OC)cc2)cc1 (centres undefined)	17%	-1	10µM*	15%	-5	-9
Cc1cccc(C(=O)Oc2ccccc2/C=N/NC(=O)c2ccc(NC(=O)C(C)(C)C)cc2)c1	0%	2	20µM*	2%	-8	32
Cc1ccc(S(=O)(=O)Nc2ccccc2C(=O)OC(C)C(=O)Nc2ccc3ccccc3c2)cc1[N+](=O)[O-] (centres undefined)	-1%	2	4.5µM*	2%	12	-10
CCOc1ccc(-n2c(=O)c3sccc3n(CC(=O)NCC3CCCO3)c2=O)cc1 (centres undefined)	6%	-4	0%	-8%	-17	·
CN1CCC2(CC1)NC(=O)c1ccccc1N2	-4%	4	0%	-1%	1	·
Cn1c(-c2ccccc2)nc2cnccc21	4%	11	-2%	5%	11	·
Cc1ccc(/C=C/C(=O)Oc2ccc(C#N)cc2)o1	-8%	-5	?	4%	-6	-28	PR8 titer=7.5*
Cc1ccc2nc(-c3ccc(NS(=O)(=O)c4c(C)n(C)c(=O)n(C)c4=O)cc3)sc2c1	-6%	67*	7.9µM*	-1%	121*	4
O=C(Cc1cccc2ccccc12)N/N=C/c1ccc(Sc2nc3ccccc3s2)o1	-24%	5	10µM*	5%	5	11
COc1cccc(NC(=O)CNC(=O)Cn2cnc3sc(C)c(C)c3c2=O)c1	12%	0	6%	5%	16	·
N#CC1=C(N)OC2=C(CC/C2=C\c2ccccc2)C1c1ccccc1 (centres undefined)	14%	22	0.89µM*	2%	20	?
Cc1n[nH]c(C)c1CCc1nc2c3ccccc3nc(SCC(N)=O)n2n1	-3%	3	3.2µM*	-2%	4	-7
Cn1c(COc2ccccc2)nnc1SCCSc1nnc(COc2ccccc2)n1C	3%	-1	2%	2%	-17	·
CCc1cc2c(=O)n(Cc3ccco3)c(SCC(=O)N3CCCc4ccccc43)nc2s1	0%	19*	7.1µM*	-2%	48	5
SMILES	Giardia FBPA inh	CHX counter	NS1 function inh	LmPK inhibitor	Shiga toxin inh	NS1 inh valid	others
COc1ccccc1-c1nccc(NC2CCNCC2)n1	4%	·	·	·	·	·
CC(C)CC(=O)Nc1sc2c(c1C#N)CC(C)(C)NC2(C)C	1%	0	10µM*	1%	-11	-1
CC(C)(C)C(=O)Nc1ccc(C(=O)N/N=C/c2ccccc2OC(=O)c2ccc(Cl)cc2)cc1	-12%	3	10µM*	-4%	14	21
CN(C)c1ccc(-c2ccc([C@H]3[C@@H]4C=CCC[C@@]4(C)C(=O)N3Cc3ccccc3)c(F)c2)cc1	-2%	12	5.6µM*	0%	-4	-27
O=C(Nc1cccnc1)c1ccco1	3%	1	-10%	-6%	40	·
N=c1c(C(=O)NCc2ccco2)cc2c(=O)n3ccccc3nc2n1Cc1ccc(Cl)cc1	-26%	17	7.9µM*	2%	29	-27
CC(C)(C)CC(C)(C)NC(=O)c1ccc2snnc2c1	1%	-1	-44%	9%	-14	·
Cc1ccc(C)n1NC(=O)c1ccc(O)cc1	-6%	1	11µM*	6%	18	18
CCOc1ccc(NC(=O)Nc2cc(OCC(F)(F)F)cc(OCC(F)(F)F)c2)cc1	1%	7	14%	2%	7	·
NNC(=O)c1csc(Cc2c(Cl)sc3ccc(Cl)cc23)n1	16%	5	?	10%	-6	-30
O=C(CN1CCCCCC1=O)OCc1ncc(-c2ccccc2)o1	0%	41	0.45µM*	-7%	29	0	PR8 titer=8.5
[O-]/[N+](=C\c1ccccc1)[C@@H]1CCCC[C@@H]1/[N+]([O-])=C/c1ccccc1	-1%	-5	2%	-4%	-17	·
N#Cc1cccnc1Nc1ccc(Cl)cc1	-2%	10	-4%	-2%	8	·
O=C(CCS(=O)(=O)c1ccccc1)Nc1nccs1	0%	4	4%	3%	-6	·
S=C(Nc1ccccc1)N1CCOCC1	0%	-2	9%	2%	-13	·
CC1CC(=O)N(CC(=O)Nc2ccc(Br)cc2)c2ccccc2S1(=O)=O (centres undefined)	4%	-2	-3%	-2%	-4	·
CCOC(=O)CN1CC23C=CC(O2)C(C(=O)Nc2ccc(OC)cc2OC)C3C1=O (centres undefined)	-23%	12	3.2µM*	1%	10	-2
COc1cc(/C=N/NC(=O)c2ccc(CN3C(=O)c4cccc5cccc3c45)cc2)cc(OC)c1O	-24%	0	13µM*	1%	-2	18
